Source: PubChem BioAssay AID720530 (The Scripps Research Institute Molecular Screening Center, 2013)
Out of some 1,000 compounds screened, about 260 (26%) were called active. Rule as the data show it: active = inhibition above about 21%; inactive = the rest. A selection follows.

Biological target: E3 ubiquitin-protein ligase UHRF1 (Homo sapiens) (UniProt Q96T88)
Assay: blockers of UHRF1 binding to methyl-oligo – biochemical, TR-FRET, human UHRF1, counter-screen for MBD2 inhibitor project (AID 720530);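 also: UHRF1 SRA domain binding a labeled hemimethylated CpG hairpin DNA; 0% = vehicle only and 100% = reference inhibitor with vehicle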
Conditions: UHRF1 binding to methylated oligonucleotide, at 4.4 µM, active compounds read high

Chain of E3 ubiquitin-protein ligase UHRF1 (Homo sapiens) (Q96T88 whole entry, looked up, the tested form may be a part): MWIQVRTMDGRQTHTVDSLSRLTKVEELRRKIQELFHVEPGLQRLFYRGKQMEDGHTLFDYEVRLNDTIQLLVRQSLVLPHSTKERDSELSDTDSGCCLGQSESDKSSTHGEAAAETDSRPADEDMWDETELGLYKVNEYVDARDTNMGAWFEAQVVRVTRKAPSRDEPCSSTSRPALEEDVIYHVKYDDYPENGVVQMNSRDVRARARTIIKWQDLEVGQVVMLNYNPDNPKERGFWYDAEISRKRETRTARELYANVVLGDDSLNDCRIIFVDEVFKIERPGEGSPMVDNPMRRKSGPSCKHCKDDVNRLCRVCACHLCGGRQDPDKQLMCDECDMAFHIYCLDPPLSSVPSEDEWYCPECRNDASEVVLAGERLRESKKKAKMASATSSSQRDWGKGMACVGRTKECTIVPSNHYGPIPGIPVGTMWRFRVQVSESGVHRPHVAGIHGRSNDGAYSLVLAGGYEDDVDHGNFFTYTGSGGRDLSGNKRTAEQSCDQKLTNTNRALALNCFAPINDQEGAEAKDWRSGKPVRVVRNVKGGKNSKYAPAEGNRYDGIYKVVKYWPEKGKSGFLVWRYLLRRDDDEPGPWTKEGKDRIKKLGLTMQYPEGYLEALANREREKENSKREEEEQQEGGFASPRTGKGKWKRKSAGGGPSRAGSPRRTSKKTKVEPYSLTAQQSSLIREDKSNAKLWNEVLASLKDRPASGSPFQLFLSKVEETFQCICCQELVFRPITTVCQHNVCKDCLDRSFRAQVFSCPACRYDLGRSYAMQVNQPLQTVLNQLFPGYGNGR

SMILES	inhibition
C=CCN1C(=O)c2ccc(C(=O)N3CCC(C(=O)OCC)CC3)cc2C1=O	4.16% (inactive)
Cc1cccc(NC(=O)C[C@H]2CC[C@H]3[C@@H](COc4ccc(NC(=O)Nc5ccccc5)cc4C(=O)N3C)O2)c1	0.48% (inactive)
CC(=O)c1ccccc1NC(=O)COC(=O)C1COc2ccccc2O1 (stereo not given)	2.18% (inactive)
COc1ccc2[nH]c3c(C)c4cc[n+](C)cc4c(C)c3c2c1	94.4% (active)
CCOc1ccc(NC(=O)c2cc(C)nc3ccccc23)cc1	3.69% (inactive)
Cc1ccc(-c2ccnc3nc(Sc4ncc(C(F)(F)F)cc4Cl)nn23)cc1	8.79% (inactive)
CNC(=O)C[C@H]1C(=O)N(c2ccc(OC)cc2)C[C@@H]1Cc1ccccc1	5.54% (inactive)
CCOC(=O)c1sc(NC(=O)CCN2CCOCC2)c(C(=O)OCC)c1C	-14.4% (inactive)
c1ccc2cc3c(NCCN4CCOCC4)ccnc3cc2c1	21.8% (active)
COC(=O)c1ccc(CSc2nncn2N)cc1	9.29% (inactive)
C=CCN(C(=O)[C@@H](CCCC)[C@@H](O)c1ccc(Cl)cc1)c1ccccc1	6.35% (inactive)
CN(C)CCNC(=O)c1ccc(Cl)c2cc3ccccc3nc12	39.7% (active)
CCOC(=O)c1ccc(-n2c(CCC(=O)O)ccc2-c2ccccc2)cc1	7.24% (inactive)
CCOC(=O)C1C(=O)OC2(CCCC2)C1C(=O)OCC (stereo not given)	1.98% (inactive)
Cc1ccc(C(=O)Nc2ccc3c(c2)OCO3)cc1S(=O)(=O)N1CCCCC1	4.99% (inactive)
Cc1c(NS(=O)(=O)c2cc(C(=O)NCCc3ccc(F)cc3)cc(Cl)c2Cl)c(=O)n(-c2ccccc2)n1C	3.95% (inactive)
COc1ccc(COC[C@H](CC(C)C)N2CCN(C(=O)c3cccc(C(F)(F)F)c3)CCC2=O)cc1	8.9% (inactive)
C=CC1=C(C(=O)O)N2C(=O)[C@@H](NC(=O)/C(=N\OCC(=O)O)c3csc(N)n3)[C@H]2SC1	106% (active)
Cc1ccc(Cc2cnc(N)s2)o1	7.64% (inactive)
C=CCn1c(=S)[nH]c2scc(-c3ccco3)c2c1=O	47.7% (active)
COc1nc(N(C)C)nc(N2CC(=O)N(CCNS(=O)(=O)c3ccc(C)cc3)C2=N)n1	6.8% (inactive)
CC(C)Oc1ccc(C2NC(=O)NC2=O)cc1 (stereo not given)	6.8% (inactive)
COC(=O)c1ccc2nc(C3CCCCC3)c(Cc3cccc(F)c3)n2c1	5.68% (inactive)
COc1ccccc1C(=O)NNC(=O)CCN1C(=O)/C(=C\c2ccccc2)SC1=S	7.6% (inactive)
CCOC(=O)CCP(=O)(O)C(O)(c1ccccc1)c1ccccc1	4.07% (inactive)
CCOc1ccc(-n2c(SCC(=O)Nc3ccc(OC)cc3)nc3sc4c(c3c2=O)CCN(C)C4)cc1	6.75% (inactive)
Cc1c(C=O)n(C)n(-c2ccccc2)c1=O	0.66% (inactive)
Cc1ccc(C)c(NC(=O)c2ccc(OC(=O)c3ccco3)cc2)c1	8.96% (inactive)

SMILES	inhibition
CCOc1cc(-c2noc(CCCC(=O)NC3CCCCC3)n2)ccc1OC	4.27% (inactive)
Nc1ccccc1C(=O)NC1CCCCNC1=O (stereo not given)	4.32% (inactive)
CCN(CC)CCOc1ccc2c(c1)C(=NNC(=O)c1ccccn1)c1cc(OCCN(CC)CC)ccc1-2	108% (active)
COc1ccc2c(c1)c(=Cc1ccc(N(C)C)cc1)c1cc(-c3ccccc3)[n+](C)n12	83.9% (active)
COc1ccc(OCc2cc(C(=O)NCC3(C)COC3)no2)c(Cl)c1	2.8% (inactive)
CO/N=C(/CS(=O)(=O)c1ccc(Br)cc1)c1ccc(OC)cc1	5.83% (inactive)
COc1ccc(-n2cc(-c3ccccc3)c3c(=S)nc[nH]c32)cc1	-1.36% (inactive)
COC(=O)c1ccc2nc(-c3cccc(Br)c3)c(Cc3ccc(OC)cc3C)n2c1	12.2% (inactive)
CN(C)[C@@H]1C(=O)C(C(N)=O)=C(O)[C@@]2(O)C(=O)C3=C(O)c4c(O)ccc(Cl)c4[C@@H](O)[C@H]3C[C@@H]12	12.2% (inactive)
COc1ccc(CNC(=O)c2c[nH]c3c(OC)cc(OC)cc3c2=O)cc1	5.78% (inactive)
Cc1cc(C)c2nc3nc(C)cc(C)c3c(N)c2c1	46.3% (active)
O=C(c1n[nH]c2c1CCC2)N1CCCC(Nc2cccc(F)c2)C1 (stereo not given)	6.16% (inactive)
COC(=O)c1c(NC(=O)c2ccc(S(=O)(=O)N3CCOCC3)cc2)sc2c1CCN(C(C)C)C2	29.1% (active)
CN(C(=O)COC(=O)c1cc(-c2ccco2)nc2ccccc12)C1CCS(=O)(=O)C1 (stereo not given)	35.3% (active)
COC(=O)c1cccc(NC(=O)c2cccc(N3C(=O)CCC3=O)c2)c1	6.97% (inactive)
COC(=O)c1cn(C)c2ccc(S(=O)(=O)N3CC(C)CC(C)C3)cc2c1=O (stereo not given)	14.2% (inactive)
O=c1ccc2c(-c3ccccc3S(=O)(=O)O)c3ccc(O)c(O)c3oc-2c1O	73.8% (active)
O=C(CC1CCCCC1)Nc1c2c(nn1-c1ccc(F)cc1)CS(=O)(=O)C2	5.19% (inactive)
Cc1ccccc1NC(=O)CN1C(=O)N/C(=C\c2cccn2-c2cccc(C(=O)O)c2)C1=O	56.5% (active)
CCOc1ccc(S(=O)(=O)N2CCC(c3ccccc3)CC2)cc1C(=O)O	0.13% (inactive)
COC(=O)[C@]12C[C@H](CC(=O)NCCC(C)C)C(=O)N(CCc3ccc(OC)c(OC)c3)C1=C[C@H](C(C)(C)C)O[C@@H]2C	7.24% (inactive)
C=C1c2c(Cl)ccc(O)c2C(O)=C2C(=O)[C@]3(O)C(O)=C(C(N)=O)C(=O)[C@@H](N(C)C)[C@@H]3[C@@H](O)C12 (stereo not given in full)	19.2% (inactive)
CCOc1ccc(N(CC(=O)NCCOc2ccccc2OC)S(=O)(=O)c2ccccc2)cc1	11% (inactive)
Brc1ccc(-c2n(-c3ccccn3)c3ccccc3[n+]2-c2ccccn2)cc1	22.7% (active)
CC(C)c1nc(CNC(=O)CC2C(=O)NCCN2Cc2cccc(F)c2F)cs1 (stereo not given)	9.89% (inactive)
CCOc1cc(N2CCOCC2)c(OCC)cc1NC(=O)c1cc(C)nc2ccccc12	7.08% (inactive)
Cc1cccc(CN2CCN(C3CN(Cc4cn(Cc5cc(C)cc(C)c5)nn4)S(=O)(=O)C3)CC2)c1 (stereo not given)	9.39% (inactive)
